Among all 10,000 compounds or so, about 320 (3.2%) were called active. What follows is part of a selection rich in actives, with near analogues and random picks from the rest. Values without a mark were called inactive. Rule as the data show it: active = CPE inhibition mostly above about 9.1% (no sharp cut-off); inactive = mostly below about 7.2%.

A short description of this assay: antivirals protecting cells from dengue CPE – CPE readout, HTS (AID 540333). As to conditions: Dengue virus CPE inhibition in host cells, at 20 µM; hits give high values.
Turning to `O=C(NC(Cc1c[nH]c2ccccc12)C(=O)OCC(=O)c1cccc2ccccc12)c1cccs1` (stereo not given), the CPE inhibition entry is “inactive”.
To `Cc1ccc(/C=C2\SC(=S)N(CCC(=O)NNS(=O)(=O)c3ccc(C)cc3)C2=O)cc1` belongs 0.18%.
For the compound `CNC(=S)N(CCc1ccc(OC)c(OC)c1)Cc1cc2c(C)cc(C)cc2[nH]c1=O`, the CPE inhibition result is “inactive”.
To `CCOC(=O)c1c(NC(=S)Nc2ccc(OC)cc2)sc2c1CCC2` belongs “inactive”; to `Cc1ccc(C)c(NC(=O)COc2cccc3c2CCN(Cc2ccccc2)C3=O)c1`, 0.435%.
As for `Cc1ccc(NCc2nc3ccccc3n2CCOc2ccccc2)cc1`, the CPE inhibition is 14.9% (active).
For `Cc1cccc(/C(N)=N/OC(=O)c2ccc3c(c2)OCO3)c1`, the CPE inhibition is 0.195%.
Take `O=C(Nc1nc2ccccc2s1)c1ccc(N2CCCCC2)c([N+](=O)[O-])c1`: the CPE inhibition was 2.82%.
Regarding `COc1cc2cc(CCOC(=O)c3ccco3)oc(=O)c2cc1OC`, the CPE inhibition is 0.275%.
Turning to `O=C(Nc1ccc(-c2nc3ccccc3[nH]2)cc1)c1ccccc1NS(=O)(=O)c1ccc(F)cc1`, the CPE inhibition was 0.325%.
The result for `O=C(COC(=O)CNS(=O)(=O)c1ccc2ccccc2c1)Nc1ccccc1Sc1ccccc1` reads “inactive”.
The result for `Cc1ccc(NC(=S)NCCc2ccc(S(N)(=O)=O)cc2)cc1C` reads “inactive”; that for `CCCCOC(=O)/C=C/c1ccc(OC(=O)OC)c(OC(=O)OC)c1`, “inactive”; that for `CCCCCCSc1ccc([C@@H]2[C@@H]3C(=O)N(CC)C(=O)[C@@H]3[C@]3(C(=O)OC)CCCCN23)cc1`, 16.4% (active).
The result for `COc1ccc(NC(=O)CC2(Cc3ccccc3)CCOC(C)(C)C2)cc1` (stereo not given) reads “inactive”.
Turning to `N#C/C(=C\c1cccs1)c1nc2ccccc2[nH]1`, the CPE inhibition result was “inactive”.
The result for `Cc1ccc(S(=O)(=O)Nc2ccc(-c3nnc(SCc4ccccc4Cl)o3)cc2)cc1` reads 17.2% (active); that for `Cc1ccc(/C=N/n2c(C)cc(C)c(C#N)c2=O)o1`, 1.26%; that for `Clc1ccc(-n2nnnc2CN2CCOCC2)cc1Cl`, 0.27%.
To `Cc1ccc(-n2c(C)cc(/C=N\NC(=O)CC(=O)NC(C)C)c2C)cc1` belongs “inactive”; to `C/C(=N\NC(=O)CN(c1ccccc1Br)S(C)(=O)=O)c1ccc2c(c1)OCCO2`, 0.855%.
The result for `Cc1ccc(NC(=S)NCC(C)C)cc1` reads “inactive”; that for `COc1ccc(COc2cc(-c3cccc(OC)c3)nc3ccc(NC(=O)c4ccc(Cl)cc4)cc23)cc1`, 4.84%.
Turning to `COc1ccccc1C(NC(=O)C1CCCCC1)c1c(O)ccc2ccccc12` (stereo not given), the CPE inhibition was 0.755%.
Regarding `Cc1ccc(NC2=C(Cl)C(=O)OC2OC(=O)c2ccco2)cc1C` (stereo not given), the CPE inhibition was 14% (active).
The result for `N#Cc1ccc(NC(=O)COC(=O)CCNS(=O)(=O)c2ccccc2)cc1` reads “inactive”; that for `NC(=O)CC(NC(=O)Cc1cccc2ccccc12)c1ccc(NCc2ccccc2)c([N+](=O)[O-])c1` (stereo not given), 2.03%.
With `FC(F)Oc1ccc(NC(=S)NCc2ccccc2)cc1`, the CPE inhibition entry is “inactive”.
To `CNC(=S)N(Cc1cccs1)Cc1cc2cc(OC)c(OC)cc2[nH]c1=O` belongs “inactive”; to `CCNC(=S)N1CCN(CC(=O)Nc2ccc(Br)cc2)CC1`, 2.06%; to `COc1cc(NC(=O)COC(=O)/C=C/c2ccccc2Cl)cc(OC)c1`, 22.1% (active).
With `CC(Sc1nnc(-c2ccccc2)c(-c2ccccc2)n1)C(=O)Nc1ncc(Cl)cc1Cl` (stereo not given), the CPE inhibition was 0.725%.
To `O=C(CON=C1c2ccccc2-c2ccccc21)NC12CC3CC(CC(C3)C1)C2` belongs 6.95%; to `O=[n+]1cc(-c2ccccc2)n([O-])c2c1CCCCC2`, 0.81%.
The result for `O=C1C2C3C=CC(c4ccccc4)(C2C(=O)N1c1cccc(Cl)c1)C1C(=O)N(c2cccc(Cl)c2)C(=O)C31` (stereo not given) reads 25.2% (active); that for `Cc1ccc(C(=O)CCC(=O)Nc2ccc(Cl)c(S(=O)(=O)Nc3cccc(Cl)c3)c2)cc1`, 4.45%; that for `CCOc1ccc2c(c1)c(N=NC(=N)N)c(O)n2C`, 0.04%.
The result for `O=C(O)CCC(=O)OCc1c(-c2ccccc2)ncc2ccccc12` reads 1.18%.
With `COc1ccc2c(c1)[C@H]1[C@H](CO2)[C@H](c2ccccc2)[C@]2(C)C(=O)Nc3cc(Cl)ccc3C(=O)N12`, the CPE inhibition was 11%.
As to `COc1cc(NC(=O)CN2C(=O)C(c3ccccc3)=NC23CCCCCC3)cc(OC)c1`, the CPE inhibition is 14% (active).
To `COc1cc(C(=O)Nc2nc(-c3cc(C)ccc3C)c(C)s2)ccc1OCC(=O)Nc1ccc(F)cc1` belongs 14.4% (active); to `Cc1cc(C)c2[nH]c(=O)c(CN(Cc3cccs3)C(=S)NCC3CCCO3)cc2c1` (stereo not given), 2.9%; to `Cc1ccc(-c2nn(-c3ccccc3)cc2/C=C/C(=O)Nc2nccs2)cc1`, 3.35%.
The result for `O=C(OCC(=O)N1CCCCC1)c1cc(NS(=O)(=O)c2ccc(Cl)c([N+](=O)[O-])c2)ccc1O` reads 0.48%; that for `COC(=O)c1ccc2nc(Nc3nc4ccc(F)cc4s3)sc2c1`, 1.64%; that for `CCN1C(=O)[C@@H]2[C@@H](c3ccc(-c4ccc(OC)cc4)cc3)N3CCC[C@@]3(C(=O)OC)[C@@H]2C1=O`, 0.355%.
To `Cc1ccc(NC(=O)c2ccc(NCCN)c([N+](=O)[O-])c2)cc1Cl` belongs 0.22%.
With `C[C@@H](NC(=O)c1nc[nH]c1C(=O)OCc1ccccc1)c1ccccc1`, the CPE inhibition is 0.97%.
The result for `C=CCNC(=O)c1c(CSc2ccc(Cl)cc2)noc1C(=O)NCc1ccccc1` reads 11.2% (active); that for `COCCNC(=O)c1onc(CSc2ccc(F)c(F)c2)c1C(=O)NCCOC`, “inactive”.
As for `CCNC(=S)N(CCc1cccc(C)c1)Cc1cc2cc(OC)c(OC)cc2[nH]c1=O`, the CPE inhibition was 5.32%.
To `CCCCCCNC(=O)CC(NS(=O)(=O)c1ccc(OC)cc1)C(C)C` (stereo not given) belongs 0.025%; to `NC(=O)CSc1nc2c(c(=O)n1-c1ccccc1)C1(CCCCC1)Cc1ccccc1-2`, 13.4% (active); to `O=C(NCc1nnc(SCc2ccc(F)cc2)n1-c1ccc(F)cc1)C12CC3CC(CC(C3)C1)C2`, 9.94% (active).
For `COc1ccc(/C(O)=C2/C(=O)C(=O)N(CCCN(C)C)C2c2cccc(Cl)c2)cc1OC` (stereo not given), the CPE inhibition was 0.13%.
The result for `Cc1ccccc1OCC(=O)N1N=C(c2cccnc2)CC1(O)C(F)(F)F` (stereo not given) reads “inactive”; that for `O=[N+]([O-])c1cccc(C(=S)N2CCN(c3ccccc3)CC2)c1`, 0.055%.
For `CN(C)c1ccc(/C=C2\SC(=O)N(CC(O)Cn3c4ccccc4c4ccccc43)C2=O)cc1` (stereo not given), the CPE inhibition is 2.39%.
In the case of `O=C(CSc1nnc(SCc2cccc3ccccc23)s1)N/N=C/c1c[nH]c2ccccc12`, the CPE inhibition is 23.8% (active).
As to `Cc1c(NC2=C(Cl)C(=O)N(c3ccccc3Cl)C2=O)c(=O)n(-c2ccccc2)n1C`, the CPE inhibition entry was “inactive”.
